Measurements from PubChem BioAssay AID2161 (National Center for Advancing Translational Sciences (NCATS), 2009).
Values joined by “and” are separate entries in the source; they are usually repeats but may differ in a detail not shown here. Identical values can stand only once. Some of the results follow. Active and inactive are the calls of the source. Calls come from the whole dose curve; as a rule, active = well fitted inhibition curve with a large enough effect; inactive = no such curve, though single readings can be large or run the other way.

The compounds below were run against Papain (Carica papaya) (UniProt P00784) (assay: qHTS Assay for Inhibitors of Papain: Counterscreen for Cruzain Assay). Settings: purified papain, Z-FR-AMC fluorescence cleavage; max response, negative = inhibition: active compounds read low.
Chain of Papain (Carica papaya) (P00784 whole entry, looked up): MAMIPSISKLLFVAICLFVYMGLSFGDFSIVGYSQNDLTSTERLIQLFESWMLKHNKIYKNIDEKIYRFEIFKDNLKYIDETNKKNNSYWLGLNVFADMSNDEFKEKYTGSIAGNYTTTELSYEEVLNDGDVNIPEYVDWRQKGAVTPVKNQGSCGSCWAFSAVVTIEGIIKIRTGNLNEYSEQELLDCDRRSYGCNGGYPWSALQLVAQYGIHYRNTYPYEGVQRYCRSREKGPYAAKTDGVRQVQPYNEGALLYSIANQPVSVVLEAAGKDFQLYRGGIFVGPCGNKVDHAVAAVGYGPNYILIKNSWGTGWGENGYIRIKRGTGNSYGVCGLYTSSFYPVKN
From the text: Assay Provider: Shoichet, Brian; University of California, San Fancisco Screening Center PI: Austin, C.P. Screening Center: NIH Chemical Genomics Center [NCGC] The following papain assay is a counterscreen for a related protein cruzain (AID: 1478). Cruzain is a cysteine protease from the tropical parasite Trypanosoma cruzi. Activity against papain was used to help prioritize chemical series active against cruzain. Papain is a closely related cysteine protease known to utilize the same Z-FR-AMC fluorogenic substrate as cruzain. The fluorogenic assay used for cruzain was utilized here as well, with the exception of the reducing agent, which was 5 mM cystein here instead of DTT. Fluorogenic coumarin-based Z-FR-AMC substrate was used; proteolytic cleavage releases AMC, whose fluorescence is measured at 360 nm excitation and 450 nm emission. Purified papain was supplied by the labs of Profs. James McKerrow and Brian Shoichet, UC San Francisco. This assay had 0.01% Triton X-100 concentration.
Buffer: 100 mM Sodium Acetate, pH 5.5, 5 mM DTT, Triton X-100 concentration: 0.01%. Reagents/Controls: Buffer in columns 3 and 4 as negative control (no enzyme). Substrate solution: 2 uM final concentration of Z-FR-AMC (catalog number I-1160, Bachem) dispensed throughout the plate. Enzyme: 12 nM Papain final concentration. Assay Steps: Three uL of enzyme or buffer were dispensed to 1536-well Greiner black solid bottom plates. Compounds and controls (23 nL) were transferred via Kalypsys PinTool. The plates were incubated for 15 min at room temperature, and then 1 uL of substrate solution was added to start the reaction. The plates were immediately transferred to and read 4 times every 30 seconds for 2 min on ViewLux High-throughput CCD imager (Perkin-Elmer) using 360 nm excitation and 450 nm emission fluorescence protocol. The fluorescence intensity difference between the third and the first time points (time lapse of 60 seconds) was used to compute reaction progress. Data was normalized to neutral (no compound) and negative (no enzyme) controls.
Note: nearly all actives have a fitted effect of over 35% in size.
Potency is the fitted concentration of half-maximal effect.
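Throughout, for max response, negative = inhibition: 0% = no-compound wells and -100% = no-enzyme wells.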

SMILES	max response, negative = inhibition	Potency
c1ccc2cc3c(NCCN4CCOCC4)ccnc3cc2c1	-50.2% (inactive)	–
Cn1c(C(=O)NCCN2CCc3ccccc3C2)cc2c(=O)[nH]c3ccccc3c21	-20.9% (inactive)	–
C=CC(=O)c1ccc2ccccc2c1	–	12.6 µM (active)
CC(C)C[C@H](NC(=O)[C@@H]1O[C@H]1C(=O)O)C(=O)NCCCCN=C(N)N	–	0.01 µM (active)
O=C1OC(/C=C/c2ccccc2)=NC/1=C/c1ccco1	-2.34% (inactive)	–
CCc1ccc(OCCCn2c(CCCNC(=O)C3CCCCC3)nc3ccccc32)cc1	-1.28% (inactive)	–
N#Cc1nc(Nc2cccc(Cl)c2)nc(NC2CCCC2)n1	–	0.891 µM (active)
N#Cc1nc(Nc2cc(F)cc(Cl)c2)nc(NC2CCCC2)n1	–	1.12 µM (active)
CCCCNC(=O)Cn1c(SCc2cccc(Cl)c2)nc2ccncc21	-12% (inactive)	–
Cc1ccc(SCCC(=O)OCC(=O)Nc2ncc(Cl)cc2Cl)cc1	-6.29% (inactive)	–
Cc1ccc(-c2c3c(=O)n(C)c(=O)n(C)c3cn2-n2cnnc2)cc1	–	28.2 µM (active)
CCN(CC)c1nc(C#N)nc(OC)n1	–	5.01 µM (active)
N#Cc1nc(N)nc(N(c2ccccc2)c2ccccc2)n1	–	8.91 µM (active) and 11.2 µM (active)
O=C(OCN1C(=O)c2ccccc2C1=O)/C(=C\c1ccco1)NC(=O)c1ccccc1	-35.6% (inactive)	–
C=CCNC(=O)c1ccc2nc(-c3ccco3)c(-c3ccco3)nc2c1	-64.7% (inactive)	–
